# Test results published in PubChem BioAssay.
# Inconclusive results are not listed. Calls of active or inactive are those of the source.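 Rule for the calls, unless noted: active = viability at or under a set limit in both replicates, limit being median viability minus 3 SD (cut at about 48% in these data, passing the limit was not always enough); inconclusive = at or under the limit in just one replicate; inactive = at or above the limit in both replicates.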
# What was measured:
# [1] = Her2 expression decrease, cell viability multiplex – SKBR3 breast tumor cells, AlphaScreen, ATP viability, primary screen (AID 461;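 active = Her2 level under about 52% in both replicate screens, with viability over 70% of control, limit read from the data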;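 for Her2 level: lower value means less Her2 protein in the cells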;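 for viability: percent of carrier control wells set as 100% viability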); details: SKBR3 Her2 protein level, 18-24 h, measured here: SKBR3 viability, ATP luminescence, at 10 µM
# [2] = biological target: Receptor tyrosine-protein kinase erbB-2 (Homo sapiens) (UniProt P04626); experiment: as above; details: 18-24 h, at 10 µM, stronger effect = lower value
# [3] = reduced viability of SK-BR-3 breast cancer cells – cell-based, 24 h, human, pilot screen (AID 572;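 active = viability at or below 10% of carrier control in both of two separate runs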;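 note: compound exposure lasted between 18 and 24 h rather than exactly 24 h; 100% = carrier-treated control wells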); details: SK-BR-3 viability, CellTiter-Glo luminescence, at 10 µM, stronger effect = lower value
# [4] = HUVEC growth inhibition – cell-based, human, primary screen (AID 575;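 active = viability at or below 30% in both replicate assays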;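 note: 100% = median of untreated cell wells with 0.1% DMSO on each plate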); details: HUVEC proliferation, CellTiter-Glo luminescence, 72 h; at 10 µM; stronger effect = lower value
# [5] = H69AR cell proliferation blockers – human, duplicate replicates, primary screen (AID 580); details: H69AR lung tumor cells viability, ATP luminescence, 72 h; at 10 µM; stronger effect = lower value;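 note: 100% = mean luminescence of untreated wells and 0% = no signal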
# [6] = MRP1 drug-resistance reversers in H69AR cells – cell-based, doxorubicin co-treatment, pilot screen (AID 601;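 active = viability loss from added drug above about 55%, and viability with drug at most 40%, in both replicates, limit read from the data, passing the limit was not always enough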); details: CellTiter-Glo, 72 h, at 10 µM; for differential viability (reversal): stronger effect = higher value
# [7] = yeast transport mutant growth inhibition pilot in 384-well plates, post-Golgi transport modulator project (AID 636; in the data active = inhibition above about 31%); details: absorbance 615 nm, about 18 h, stronger effect = higher value
# [8] = growth suppression of yeast trafficking mutant, preliminary HTS, modulators of trafficking downstream of Golgi apparatus project, 1536-format plate, OD 615 nm (AID 637; in the data active = inhibition above about 30%); details: yeast transport mutant growth, absorbance 615 nm, 18 h; stronger effect = higher value
# [9] = S. cerevisiae growth inhibition in permissive medium (OD615), pilot counter-assay for S. cerevisiae lifespan shortening project, permissive growth control (AID 705;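 active = growth inhibition above 25% in both replicates, a cutoff set 3 SD above the mean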); details: OD615, 24 h, at 10 µM, stronger effect = higher value
# [10] = S. cerevisiae growth inhibition in restrictive medium, OD615, pilot screen, restrictive growth control, yeast lifespan reduction project (AID 706;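 active = growth inhibition above a set limit, 3 SD over mean compound inhibition, in both replicates, cut at about 43% in these data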;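 note: modified DeaD lifespan yeast strain shifted to restrictive glucose medium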); details: OD615, 48 h, at 10 µM, stronger effect = higher value
# [11] = doxorubicin toxicity protection in MRP-1 cells – H69AR cells, CellTiter-Glo, duplicate, MRP-1 activator project, pilot screen (AID 807;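 active = viability increase at or above a cutoff of the median across tested compounds plus 3 SD, cut at about 8.5% in these data, passing the limit was not always enough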;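 note: compound pretreatment 18-22 h then 72 h combined with doxorubicin; 0% = doxorubicin alone and 100% = vehicle without doxorubicin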); details: H69AR viability with doxorubicin, CellTiter-Glo luminescence; at 10 µM; stronger effect = higher value
# [12] = viability of HCT116 without oncogenic beta-catenin – human colon tumor cells, pilot screen (AID 823;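 active = cell viability at or below a set limit in both duplicate runs, the limit being the all-compound median minus 4 SD, cut at about 23% in these data, passing the limit was not always enough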;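 note: 0% = wells killed by 20 µM Hyamine and 100% = untreated DMSO cell wells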); details: HCT116 beta-catenin knockout viability, CellTiter-Glo, 60 h; at 10 µM; stronger effect = lower value
# [13] = viability of PTEN-null HCT116 cells – cell-based, HCT116 clonal line, CellTiter-Glo, pilot screen (AID 824;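 active = viability at or below 27.92% in each of two runs, the all-compound median minus 4 SD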;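 note: 0% = 20 µM Hyamine control and 100% = vehicle cell control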); details: HCT116 PTEN-deleted viability, 60 h, at 10 µM, stronger effect = lower value
# [14] = RAM pathway blockade in budding yeast – dse1pr::URA3 reporter, 5-FOA selection, pilot screen (AID 869;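 active = inhibition over a set limit, the all-compound mean plus 3 SD, in both replicate runs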;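 note: 0% = DMSO wells with no growth and 100% = 10 µM 1-NA-PP1 with full growth; RAM network block rescues cells from 5-FOA so hits raise OD615 growth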); details: S. cerevisiae dse1pr::URA3 5-FOA growth, OD615, 2 d; at 10 µM; stronger effect = higher value; strain carries analog-sensitive mutant Cbk1 kinase
# [15] = RAM signaling pathway blockade in yeast – S. cerevisiae, Pdr1DBD-CYC8 efflux-inhibited sensitized strain, primary screen (AID 1298;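 active = RAM network inhibition above 8.4% in each of two replicates, 3 SD over the compound average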;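 note: 0% = DMSO untreated cells without growth and 100% = 10 µM 1-NA-PP1 full growth; higher means more yeast growth rescued from 5-FOA killing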); details: S. cerevisiae cbk1-as DSE1-URA3 strain, 5-FOA growth OD615, 2 d; at 50 µM; stronger effect = higher value
# [16] = H69AR cells + 2 uM doxorubicin, measured here: viability with 2 uM doxorubicin, stronger effect = lower value
# [17] = H69AR cells, compound alone cytotoxicity
# Chain of Receptor tyrosine-protein kinase erbB-2 (Homo sapiens) (P04626 whole entry, looked up): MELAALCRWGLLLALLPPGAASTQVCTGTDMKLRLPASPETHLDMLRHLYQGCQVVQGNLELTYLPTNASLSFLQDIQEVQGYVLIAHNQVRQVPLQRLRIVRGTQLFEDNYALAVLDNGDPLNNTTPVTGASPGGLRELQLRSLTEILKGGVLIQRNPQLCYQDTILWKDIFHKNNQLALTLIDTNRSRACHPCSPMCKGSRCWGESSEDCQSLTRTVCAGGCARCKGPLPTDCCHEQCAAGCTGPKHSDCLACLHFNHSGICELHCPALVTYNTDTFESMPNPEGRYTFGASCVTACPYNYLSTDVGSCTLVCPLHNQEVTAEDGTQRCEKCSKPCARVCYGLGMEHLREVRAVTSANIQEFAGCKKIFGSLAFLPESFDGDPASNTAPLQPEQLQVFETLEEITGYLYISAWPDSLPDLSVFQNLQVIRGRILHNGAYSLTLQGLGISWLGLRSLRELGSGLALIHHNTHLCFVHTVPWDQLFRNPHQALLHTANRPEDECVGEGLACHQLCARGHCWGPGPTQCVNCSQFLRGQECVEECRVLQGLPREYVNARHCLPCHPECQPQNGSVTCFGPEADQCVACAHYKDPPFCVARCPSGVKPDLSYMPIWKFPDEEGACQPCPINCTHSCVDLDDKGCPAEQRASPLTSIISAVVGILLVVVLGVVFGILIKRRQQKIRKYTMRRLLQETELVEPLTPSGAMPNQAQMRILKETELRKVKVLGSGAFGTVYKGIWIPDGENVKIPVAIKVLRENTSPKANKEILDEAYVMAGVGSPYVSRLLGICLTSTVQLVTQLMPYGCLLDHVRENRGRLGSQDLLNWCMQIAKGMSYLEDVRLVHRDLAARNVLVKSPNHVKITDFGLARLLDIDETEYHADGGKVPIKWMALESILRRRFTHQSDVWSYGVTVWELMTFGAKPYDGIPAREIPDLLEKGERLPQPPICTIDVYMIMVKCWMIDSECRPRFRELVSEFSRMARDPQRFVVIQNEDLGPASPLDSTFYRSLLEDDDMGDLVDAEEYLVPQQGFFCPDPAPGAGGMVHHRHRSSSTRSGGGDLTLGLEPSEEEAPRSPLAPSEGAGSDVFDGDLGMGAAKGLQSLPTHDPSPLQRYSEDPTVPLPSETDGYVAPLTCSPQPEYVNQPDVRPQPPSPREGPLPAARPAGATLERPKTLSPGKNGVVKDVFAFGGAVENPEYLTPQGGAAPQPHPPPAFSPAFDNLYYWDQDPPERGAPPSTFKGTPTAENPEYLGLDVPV
Structure (SMILES),viability [1],Her2 level [2],viability [3],viability [4],viability [5],differential viability (reversal) ([6]; H69AR cells + 2 uM doxorubicin),"viability [6, 16]","viability [6, 17]",inhibition [7],inhibition [8],growth inhibition [9],growth inhibition [10],viability increase [11],viability [12],viability [13],inhibition [14],RAM network inhibition [15]
CCOc1ccc(-c2cc(CCCC(=O)N3CCN(c4ccc(OC)cc4)CC3)no2)cc1,85%,104% (inactive),85% (inactive),77.8% (inactive),67.7% (inactive),-2.52% (inactive),70.2%,67.7%,4.1% (inactive),-2.67% (inactive),2.23% (inactive),1.43% (inactive),-3.39% (inactive),81.7% (inactive),82.5% (inactive),2.54% (inactive),8.59% (inactive)
CN(CCNS(=O)(=O)c1ccc2c(c1)oc(=O)n2C)Cc1ccccc1,86%,99% (inactive),86% (inactive),90.7% (inactive),98.1% (inactive),10.2% (inactive),87.9%,98.1%,-2.95% (inactive),-2.33% (inactive),-2.83% (inactive),5.57% (inactive),-1.52% (inactive),97.5% (inactive),90.2% (inactive),2.44% (inactive),4.66% (inactive)
CCN1CCN(C(=O)c2cn(CC)c3ccc(S(=O)(=O)N(C)C)cc3c2=O)CC1,85.5%,104% (inactive),85.5% (inactive),100% (inactive),107% (inactive),11% (inactive),96.5%,107%,0% (inactive),-1% (inactive),-7.52% (inactive),-18% (inactive),-2.35% (inactive),101% (inactive),93.7% (inactive),2.08% (inactive),-1.09% (inactive)
COc1ccc(OC)c2[nH]c(=O)c(CCNC(=O)C(C)C)cc12,109%,118% (inactive),109% (inactive),83.2% (inactive),88.6% (inactive),-1.89% (inactive),90.5%,88.6%,-3.33% (inactive),1.83% (inactive),-3.17% (inactive),-5.05% (inactive),-0.71% (inactive),108% (inactive),103% (inactive),0.005% (inactive),1.31% (inactive)
CCOC(=O)Cc1ccc(NS(=O)(=O)c2ccc(SC)cc2)cc1,89%,88% (inactive),89% (inactive),67.9% (inactive),86.7% (inactive),3.83% (inactive),82.8%,86.7%,-5.54% (inactive),-5.08% (inactive),6.06% (inactive),-1.98% (inactive),-4.85% (inactive),94.4% (inactive),88.1% (inactive),0.825% (inactive),2.83% (inactive)
